The values below come from PubChem BioAssay.

By inhibition is commonly meant the relative decrease from the control value, in per cent.

Activity calls are given as the source filed them.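 The calls were made as follows, unless noted: active = fluorescence slope after compound addition differing from the mean of all screened samples at 99.7% confidence, in either direction; inactive = the rest.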

Assay [1] can be described thus: inhibitors of TNFa-induced NFkB p65 translocation, primary screen, imaging, HUVEC, MLSMR starter and 10KST1 sets (AID 438;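 active = inhibition above 20% together with a positive visual image hit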;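 also: compound added about 3h40 before a 20 min TNFalpha stimulation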;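 as to inhibition: signal is the nuclear over cytoplasmic p65 intensity ratio per well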). To be noted: HUVEC TNFa-induced p65 nuclear translocation; cell count: measured here: nuclei count (cytotoxicity indicator), at 2.08 µM; inhibition: at 2 µM, stronger effect = higher value, 0% TNFa-plus-vehicle, 100% no-TNFa wells.
Assay [2] in a line: inhibitors of mutant huntingtin aggregation, primary screen, imaging, exon1htt(103Q)mCFP cells, high-content imaging (AID 483;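 active = visual image review flags a hit and inhibition of aggregation exceeds 20%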;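 also: compound exposure lasted 3 days before fixation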;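 as to nuclei count: percent of the per-plate median nuclei count of sample wells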). To be noted: exon1htt(103Q)mCFP cell line, aggregate imaging, at 2 µM; inhibition of aggregation: stronger effect = higher value; nuclei count: measured here: cell count, toxicity.
A short description of assay [3]: inhibitors of E-selectin induction by TNFa, primary screen, imaging, HUVEC, immunofluorescence, MLSMR starter and 10KST1 sets (AID 487;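 active = visually confirmed hit in the image check and inhibition above 20%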;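 as to inhibition: signal is fraction of cell area covered by stained E-selectin grains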;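 as to nuclei count: 100% = median nuclei count of all wells on the same plate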). To be noted: HUVEC TNFalpha-induced E-selectin immunofluorescence imaging, at 2 µM; inhibition: stronger effect = higher value; nuclei count: measured here: cell number, toxicity.
Assay [4] concerns the target Voltage-gated potassium channel subunit beta-2 (Rattus norvegicus) (UniProt P62483). In words: KvBeta enzyme negative modulators, primary screen, biochemical, NADPH fluorescence (AID 622;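 active = fluorescence slope higher than the sample average by over 3 SD, cut at about -0.22 in these data, passing the limit was not always enough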;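 also: slope of raw intensity against log time taken from 70 to 1610 s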). The conditions noted are these: recombinant KvBeta, 4-cyanobenzaldehyde reduction, at 10 µM, stronger effect = higher value.
Assay [5] has the same target. In words: KvBeta positive modulators, primary screen, biochemical, NADPH fluorescence (AID 623;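 active = NADPH fluorescence slope more negative than the mean of all samples by about 3 SD, 99.7% confidence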;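 also: fluorescence intensity change per second fitted from 20 to 320 s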). To be noted: Recombinant KvBeta, NADPH fluorescence decrease slope, 10 min; at 10 µM; stronger effect = lower value.
Assay [6] has as its target Alpha-2C adrenergic receptor (Homo sapiens) (UniProt P18825). In words: modulators of alpha2C/GIRK thallium flux, primary screen, cell-based, HEK293 alpha2C/GIRK1/2 (AID 624).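 Also: slope of fluorescence ratio to pre-addition baseline per second over 15 to 24 s.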 To be noted: thallium flux BTC fluorescence, at 10 µM, actives lie on both sides.
The nature of assay [7]: inhibitors of Sendai virus-induced IRF3 signaling, primary screen, TLR/RLR signaling modifier project, cell-based, Sendai virus stimulus, luciferase, 10K MLSCN set (AID 602276;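 active = inhibition at or above 50% at 10 µM; inactive = inhibition below 50%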;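 also: firefly luciferase from ISG56 promoter only with Renilla not read in this screen; 0% = Sendai virus plus DMSO and 100% = medium plus DMSO without virus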). The conditions noted are these: HEK293 RL24 IRF3 luciferase reporter, at 10 µM, stronger effect = higher value. A general note: Reporter assays use an easily measured gene product as a stand-in for the process of interest.

Assay [8] in a line: inhibitors of poly I:C-induced TLR3 signaling, primary screen, cell-based, poly I:C stimulus, luciferase, 10K MLSCN set (AID 602277;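 active = inhibition of the reporter signal at or above 50%; inactive = inhibition below 50%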). To be noted: HEK293-TLR3 RL24 IRF3 luciferase reporter, at 10 µM, stronger effect = higher value.

Alpha-2C adrenergic receptor (Homo sapiens), sequence (P18825 whole entry, looked up): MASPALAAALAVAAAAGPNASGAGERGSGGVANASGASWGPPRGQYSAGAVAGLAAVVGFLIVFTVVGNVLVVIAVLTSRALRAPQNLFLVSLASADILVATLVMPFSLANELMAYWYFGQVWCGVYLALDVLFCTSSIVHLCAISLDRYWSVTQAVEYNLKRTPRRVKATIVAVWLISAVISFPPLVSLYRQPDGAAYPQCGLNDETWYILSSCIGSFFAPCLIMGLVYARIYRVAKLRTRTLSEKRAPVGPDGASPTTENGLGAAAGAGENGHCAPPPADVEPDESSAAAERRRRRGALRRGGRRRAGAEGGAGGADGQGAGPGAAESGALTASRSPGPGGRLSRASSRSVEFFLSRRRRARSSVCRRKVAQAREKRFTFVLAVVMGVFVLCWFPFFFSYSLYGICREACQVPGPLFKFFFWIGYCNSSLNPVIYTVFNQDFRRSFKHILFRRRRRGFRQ
Voltage-gated potassium channel subunit beta-2 (Rattus norvegicus), sequence (P62483 whole entry, looked up): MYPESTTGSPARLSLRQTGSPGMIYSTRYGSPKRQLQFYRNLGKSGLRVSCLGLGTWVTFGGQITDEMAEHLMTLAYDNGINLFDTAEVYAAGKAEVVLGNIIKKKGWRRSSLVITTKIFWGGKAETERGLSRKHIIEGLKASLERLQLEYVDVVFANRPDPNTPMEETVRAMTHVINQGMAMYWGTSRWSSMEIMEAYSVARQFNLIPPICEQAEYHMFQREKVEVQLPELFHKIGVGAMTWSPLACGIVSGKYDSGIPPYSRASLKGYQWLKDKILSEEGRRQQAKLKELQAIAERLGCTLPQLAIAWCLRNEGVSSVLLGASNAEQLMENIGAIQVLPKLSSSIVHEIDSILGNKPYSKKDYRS

Take `O=C(CCN1C(=O)C2C3C=CC(C3)C2C1=O)NCCc1ccccc1Cl` (centres undefined): in assay [1], the cell count turned out to be 408. The inhibition in assay [1] is 10.7% (inactive); in assay [3], -111% (inactive); in assay [7] it was -11.5% (inactive); in assay [8], -13.2% (inactive). Moreover, the inhibition of aggregation in assay [2] is -1.6% (inactive). For the same molecule, the nuclei count in assay [2] came to 103%; in assay [3], 99.4%. Also, the fluorescence slope in assay [4] was -0.498 (inactive). Besides, in assay [5], the NADPH fluorescence slope is -2.1e-05 (inactive). In addition, in assay [6], the slope was 0.00634 (inactive).

For the molecule `Cc1c(NC(=O)CSc2nnc3sc4ccccc4n23)c(=O)n(-c2ccccc2)n1C`, the cell count in assay [1] came to 655. For the same molecule, the inhibition is 1% (inactive) in assay [1], -24.3% (inactive) in assay [3], 19.4% (inactive) in assay [7] and 24.6% (inactive) in assay [8]. Besides, the inhibition of aggregation in assay [2] is 16.2% (inactive). Moreover, the nuclei count in assay [2] turned out to be 98.3%; in assay [3] it was 101%. Besides, the fluorescence slope in assay [4] is -0.555 (inactive). For the same molecule, the NADPH fluorescence slope in assay [5] was 6.7e-05 (inactive). Also, in assay [6], the slope is 0.00649 (inactive).

Take `COC(C)(C)c1cc(C(C)(C)C)nc(N)n1`: the cell count in assay [1] stood at 433. In addition, the inhibition in assay [1] was 12% (inactive); in assay [3], -28.8% (inactive); in assay [7] it was 6.59% (inactive); in assay [8], 24.6% (inactive). For the same molecule, the inhibition of aggregation in assay [2] was 9.5% (inactive). Also, the nuclei count in assay [2] is 103%; in assay [3] it was 129%. Further, the fluorescence slope in assay [4] is -0.385 (inactive). Further, the NADPH fluorescence slope in assay [5] was -7.8e-05 (inactive). The slope in assay [6] was 0.00615 (inactive).

Turning to `COc1ccc(C(=O)N2CCN(S(=O)(=O)c3cc(Cl)ccc3OC)CC2)cc1`, the cell count in assay [1] is 398. The inhibition in assay [1] is 7.3% (inactive); in assay [3], -74.2% (inactive); in assay [7] it was 16.1% (inactive); in assay [8], 18% (inactive). For the same molecule, the inhibition of aggregation in assay [2] was -29.4% (inactive). Besides, the nuclei count came to 64.6% in assay [2] and 106% in assay [3]. Further, in assay [4], the fluorescence slope is -0.368 (inactive). In addition, the NADPH fluorescence slope in assay [5] is -2.2e-05 (inactive). Further, the slope in assay [6] was 0.00259 (inactive).

`Cn1cnc2cc(NC(=O)c3ccc(Cl)cc3)ccc21`: the cell count in assay [1] stood at 829. In addition, the inhibition in assay [1] was 6.9% (inactive); in assay [3] it was 3.1% (inactive); in assay [7], -39.3% (inactive); in assay [8], -143% (inactive). The inhibition of aggregation in assay [2] was 22.8% (inactive). Moreover, the nuclei count in assay [2] came out at 74.5%; in assay [3], 106%. The fluorescence slope in assay [4] is -0.387 (inactive). The NADPH fluorescence slope in assay [5] is 2.4e-05 (inactive). The slope in assay [6] was 0.00603 (inactive).

As for `CC12COC3(C(=O)Nc4ccc(Cl)cn4)CC1CCC32C` (centres undefined), the cell count in assay [1] turned out to be 773. The inhibition in assay [1] was -8% (inactive); in assay [3], -32.6% (inactive); in assay [7], -1.35% (inactive); in assay [8], 10.2% (inactive). In addition, in assay [2], the inhibition of aggregation is 16.9% (inactive). Further, the nuclei count in assay [2] came out at 85.1%; in assay [3], 102%. In assay [4], the fluorescence slope was -0.395 (inactive). Further, the NADPH fluorescence slope in assay [5] is -5.6e-05 (inactive). Also, the slope in assay [6] was 0.00598 (inactive).

Turning to `COc1ccccc1OCCCn1c(=O)oc2ccccc21`, the cell count in assay [1] was determined as 219. Besides, the inhibition in assay [1] was 3.7% (inactive); in assay [3], -46.5% (inactive); in assay [7] it was -13.6% (inactive); in assay [8] it was -42.9% (inactive). Further, in assay [2], the inhibition of aggregation was 3.2% (inactive). Moreover, the nuclei count in assay [2] turned out to be 91.4%; in assay [3], 94.4%. In addition, in assay [4], the fluorescence slope was -0.506 (inactive). Also, the NADPH fluorescence slope in assay [5] was -4.3e-05 (inactive). For the same molecule, the slope in assay [6] was 0.00513 (inactive).

Consider `S=C(c1cccs1)N1CCCC1`, for which the cell count in assay [1] came out at 708. Further, the inhibition in assay [1] is -25.9% (inactive); in assay [3], 22.3% (inactive); in assay [7] it was -7.06% (inactive); in assay [8] it was 6.9% (inactive). In addition, the inhibition of aggregation in assay [2] was -3.8% (inactive). Also, the nuclei count in assay [2] was determined as 105%; in assay [3], 100%. In addition, the fluorescence slope in assay [4] was -0.421 (inactive). Further, the NADPH fluorescence slope in assay [5] was -4e-05 (inactive). Also, in assay [6], the slope is 0.00656 (inactive).

For the molecule `CC1(C)CC(=O)c2cnc(NC(=O)CCc3ccccc3)nc2C1`, the cell count in assay [1] was determined as 608. In addition, the inhibition was -15.9% (inactive) in assay [1], -24.7% (inactive) in assay [3], 14.3% (inactive) in assay [7] and 33% (inactive) in assay [8]. Moreover, the inhibition of aggregation in assay [2] is -15.3% (inactive). The values for the nuclei count in assay [2] and in assay [3] were 112% and 119%, respectively. Further, the fluorescence slope in assay [4] is -0.365 (inactive). Moreover, the NADPH fluorescence slope in assay [5] was 9.1e-06 (inactive). For the same molecule, in assay [6], the slope is 0.00293 (inactive).

As to `COc1ccc(Cl)cc1Nc1nc(NCCO)nc(N2CCCC2)n1`, the cell count in assay [1] was determined as 390. The inhibition is -4.3% (inactive) in assay [1], -6% (inactive) in assay [3], 11.5% (inactive) in assay [7] and 16.2% (inactive) in assay [8]. Further, the inhibition of aggregation in assay [2] was 5.8% (inactive). Moreover, the nuclei count was determined as 95.9% in assay [2] and 112% in assay [3]. In assay [4], the fluorescence slope is -0.595 (inactive). In addition, in assay [5], the NADPH fluorescence slope was -2.1e-05 (inactive). Moreover, the slope in assay [6] was 0.00689 (inactive).

Consider `COc1ccc(CN(C(=O)c2cccs2)c2nccs2)cc1OC`, for which, in assay [1], the cell count is 457. Besides, the inhibition in assay [1] was 3.9% (inactive); in assay [3], -60.6% (inactive); in assay [7] it was -2.48% (inactive); in assay [8], 21.6% (inactive). Further, the inhibition of aggregation in assay [2] was -1.2% (inactive). Besides, the nuclei count is 112% in assay [2] and 111% in assay [3]. In assay [4], the fluorescence slope is -0.458 (inactive). Besides, the NADPH fluorescence slope in assay [5] is -3e-05 (inactive). Besides, the slope in assay [6] is 0.00675 (inactive).

Regarding `Cc1nc2c(-c3ccccc3)c(C)nn2c(C)c1CCC(=O)O`, in assay [1], the cell count was found to be 586. Also, the inhibition is 6.1% (inactive) in assay [1], -61.1% (inactive) in assay [3], 13.6% (inactive) in assay [7] and 20% (inactive) in assay [8]. The inhibition of aggregation in assay [2] was 8.1% (inactive). Also, the results for the nuclei count in assay [2] and in assay [3] were 73% and 103%, respectively. Besides, in assay [4], the fluorescence slope is -0.492 (inactive). The NADPH fluorescence slope in assay [5] was -2.4e-05 (inactive). The slope in assay [6] is 0.00603 (inactive).

`CCCCCCn1c(SCC(=O)OC)nc2c1c(=O)[nH]c(=O)n2C`: the cell count in assay [1] came out at 502. For the same molecule, the inhibition was -5.9% (inactive) in assay [1], 5% (inactive) in assay [3], 9.4% (inactive) in assay [7] and 31.6% (inactive) in assay [8]. Also, the inhibition of aggregation in assay [2] is 25.4% (inactive). Also, the nuclei count in assay [2] was 71.7%; in assay [3], 91.4%. Besides, in assay [4], the fluorescence slope is -0.42 (inactive). Also, the NADPH fluorescence slope in assay [5] is -5.2e-05 (inactive). Also, the slope in assay [6] is 0.00477 (inactive).

Consider `CCCN1C2CCCC1CC(NC(=O)Nc1cccc(C(C)=O)c1)C2` (centres undefined), for which the cell count in assay [1] turned out to be 418. Also, the inhibition was -10.3% (inactive) in assay [1], -138% (inactive) in assay [3], 23.1% (inactive) in assay [7] and 37.8% (inactive) in assay [8]. In assay [2], the inhibition of aggregation was -17% (inactive). Further, the nuclei count stood at 97% in assay [2] and 180% in assay [3]. In assay [4], the fluorescence slope is -0.637 (inactive). Also, the NADPH fluorescence slope in assay [5] is 1.7e-05 (inactive). Moreover, in assay [6], the slope was 0.00567 (inactive).
